Assay results published in ChEMBL document CHEMBL3433997, “St. Jude Leishmania screening dataset” (2016).

Experiments:
Format in all cases: functional
[1] = target: Solute carrier family 2, facilitated glucose transporter member 1 (Homo sapiens) (UniProt P11166); experiment: ST_JUDE_LEISH: Cytotoxicity at 2uM final concentration against transgenic Leishmania Mexicana promastigotes LmGLUT1 that are glucose transport deficient and complemented with the human glucose transporter GLUT1. Activity is measured by DNA content using SYBR green in vitro
Solute carrier family 2, facilitated glucose transporter member 1 (Homo sapiens), sequence (P11166 whole entry): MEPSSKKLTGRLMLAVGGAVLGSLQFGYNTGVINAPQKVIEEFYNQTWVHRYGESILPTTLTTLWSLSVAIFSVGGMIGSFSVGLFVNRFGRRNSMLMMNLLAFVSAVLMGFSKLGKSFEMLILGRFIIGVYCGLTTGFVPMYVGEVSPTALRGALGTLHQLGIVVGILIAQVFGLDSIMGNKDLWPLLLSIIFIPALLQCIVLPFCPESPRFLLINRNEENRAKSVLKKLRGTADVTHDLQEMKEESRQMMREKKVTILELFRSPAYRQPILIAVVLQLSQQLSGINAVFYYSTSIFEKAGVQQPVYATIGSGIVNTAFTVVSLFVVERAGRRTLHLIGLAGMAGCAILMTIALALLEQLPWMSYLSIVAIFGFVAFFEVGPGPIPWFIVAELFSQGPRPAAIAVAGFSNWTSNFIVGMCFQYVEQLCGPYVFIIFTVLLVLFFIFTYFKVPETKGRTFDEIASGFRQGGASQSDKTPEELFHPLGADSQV

[2] = target: Hexose transporter 1 (Plasmodium falciparum) (UniProt O97467); experiment: ST_JUDE_LEISH: Cytotoxicity at 2uM final concentration against transgenic Leishmania Mexicana promastigotes LmPfHT that are glucose transport deficient and complemented with the Plasmodium falciparum hexose transporter. Activity is measured by DNA content using SYBR green in vitro
[3] = target: Glucose transporter (Leishmania mexicana) (UniProt O61059); experiment: ST_JUDE_LEISH: Cytotoxicity at 2uM final concentration against transgenic Leishmania Mexicana promastigotes LmGT2 that are glucose transport deficient and complemented with the L. Mexicana glucose transporter 2. Activity is measured by DNA content using SYBR green in vitro

SMILES	inhibition [1]	inhibition [2]	inhibition [3]
CN1CCCc2ccc(NC(=O)Nc3ccc(Cl)c(Cl)c3)cc2C1	-0.95%	-0.84%	-1.33%
Nc1nc(N)c2cc(CNc3ccc(Cl)c(Cl)c3)ccc2n1	8.27%	6.41%	-0.28%
CCCc1cc(Cc2cnc(N)nc2N)cc(OC)c1OC	0.14%	2.78%	0.24%
CC(Cc1ccc(COc2ccc(CC(CO)NCCc3cccc(Cl)c3)cc2)cc1)NCCc1cccc(Cl)c1 (stereo unspecified)	51.7%	38.4%	69.3%
CCc1cc(N2CCN(c3ccccc3F)CC2)nc(SCc2ccc(C(=O)NC3CC3)o2)n1	2.82%	1.67%	2.15%
COc1ccc2ncc(F)c(CCN3CC(O)C(CNCc4ccc5oc(=O)ccc5c4)C3)c2n1 (stereo unspecified)	8.17%	6.29%	5.19%
C=CCOC(=O)O[C@@H]1[C@@H](OC(=O)OCC=C)[C@@H](OC)O[C@H](COC(c2ccccc2)(c2ccccc2)c2ccccc2)[C@H]1OC(=O)OCC=C	4.46%	3.53%	4.42%
O=C(/C=C/c1ccc(Cl)c(Cl)c1)NCCCCCN1CCC(NC(=O)Nc2ccccc2Cl)CC1	0.63%	0.55%	0.27%
O=C(CCc1c[nH]cn1)Nc1cccc(-c2cccc(-c3nc4ccccc4[nH]3)c2)c1	14.3%	13.2%	11.3%
CNc1ccc(CNCc2ccc(-c3ccc(-c4nc5cc(C(F)(F)F)ccc5[nH]4)s3)cc2)cc1	2.19%	0.49%	-0.01%
CN(CCON1C(=N)N=C(N)NC1(C)C)c1ccccc1	-0.49%	0.33%	0.35%
Cc1cccc2nc(-c3cccc(-c4cccc(CNCCc5ccncc5)c4)c3)[nH]c12	-1.47%	1.2%	-1.48%
CCOc1ccc(-c2noc(-c3c[nH]c4ccccc4c3=O)n2)cc1	1.69%	-0.34%	2.82%
COc1cccc(C(=O)Nc2ccc(S(=O)(=O)c3cc4c(cc3OC)CCN(C)CC4)cc2)c1	1.6%	-0.4%	1.23%
COc1ccc2[nH]c3ccccc3c(=O)c2c1	-0.87%	0.99%	6.72%
c1ccc(Oc2ccc(Nc3ccnc4cc(-c5csc(CN6CCCCC6)n5)ccc34)cc2)nc1	0.24%	1.27%	0.89%
O=C(Cn1c(SCc2cccc(F)c2F)cc(=O)c2ccccc21)N(CCn1ccnc1)Cc1ccc(-c2ccc(C(F)(F)F)cc2)cc1	5.51%	5.78%	2.82%
